From PubChem
Neddyl block – cullin neddylation inhibition | TR-FRET cullin neddylation, biochemical | inhibition, % at 25 µM | 360,000 compounds, 0.58% hits | AID 651699; in the data active = inhibition above about 36%
TLR4 MyD88 comp – blocks binding of human TLR4 to MyD88 | O00206+Q99836 | HeLa CL3-4 TLR4/MyD88 BLA complementation, FRET ratio | inhibition, % at 8.4 µM | 200,000 compounds, 0.18% hits; in the data active = inhibition above about 25%
NOD2-RIPK2 inh – inhibitors of human NOD2-RIPK2 interaction; O43353; CHO BLA complementation NOD2-RIPK2, CCF4 ratio; inhibition, % at 4.98 µM; 360,000 compounds, 0.38% hits; AID 624267; in the data active = inhibition above about 21%
Target sequence (O43353 whole entry, looked up): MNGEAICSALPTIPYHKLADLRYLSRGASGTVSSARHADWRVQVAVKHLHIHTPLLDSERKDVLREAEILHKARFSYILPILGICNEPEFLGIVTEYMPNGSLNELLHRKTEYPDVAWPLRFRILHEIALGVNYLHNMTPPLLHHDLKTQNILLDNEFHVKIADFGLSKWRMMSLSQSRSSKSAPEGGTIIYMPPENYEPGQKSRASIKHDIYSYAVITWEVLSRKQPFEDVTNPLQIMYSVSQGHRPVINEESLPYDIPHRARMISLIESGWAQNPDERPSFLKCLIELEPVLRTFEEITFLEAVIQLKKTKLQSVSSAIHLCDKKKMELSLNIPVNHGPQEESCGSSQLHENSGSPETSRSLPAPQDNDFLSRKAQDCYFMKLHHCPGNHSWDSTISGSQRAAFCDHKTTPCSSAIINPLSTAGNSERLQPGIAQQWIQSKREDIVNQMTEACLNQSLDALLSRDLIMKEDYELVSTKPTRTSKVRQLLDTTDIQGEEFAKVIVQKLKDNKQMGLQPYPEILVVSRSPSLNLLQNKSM
NPR1 activator – GC-A (human) enzyme activation | 370,000 compounds, 0.14% hits | HEK293 GC-A cells, cGMP TR-FRET, EC30 ANP; 0% at EC30 ANP, 100% saturating ANP | activation, % at 10 µM | P16066; in the data active = activation above about 40%
NPR2 activator – GC-B (human) receptor activation | HEK293-GC-B cells, CNP EC30, cGMP TR-FRET; 0% at EC30 CNP, 100% saturating CNP | P20594 | 370,000 compounds, 0.11% hits | activation, % at 10 µM | AID 1920062;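 active = activation at 10 µM reaching about 35% in either raw or pattern-adjusted values, limit read from the data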
TLR9-MyD88 inh – inhibitors of human TLR9-MyD88 binding | CHO BLA complementation TLR9-MyD88, CCF4 FRET ratio | inhibition, % at 4.98 µM | 340,000 compounds, 0.21% hits | Q9NR96+Q99836;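 active = inhibition above the mean over all tested compounds plus 3 SD, cut at about 21% in these data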
TLR4 MyD88 cnf – TLR4-MyD88 interaction inhibition confirmed; HeLa CL3-4 BLA complementation, CCF4 FRET ratio; inhibition, % at 8.4 µM; shares compounds with TLR4 MyD88 comp; 350 compounds, 50% hits;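 active = mean inhibition across three repeat runs above about 25% carried over from the earlier screen, limit read from the data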
BLA inhibitor ct – beta-lactamase inhibition flagged in TLR4-MyD88 counter-screen; shares compounds with TLR4 MyD88 comp; HeLa BLA reporter, CCF4 FRET ratio; inhibition, % at 8.4 µM; 350 compounds, 63% hits; AID 1237;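 active = mean inhibition over three repeats above about 26% taken from the earlier screen, limit read from the data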;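 note: HeLa cells stably expressing beta-lactamase reporter as counterscreen for TLR4-MyD88 inhibitors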
TLR9-MyD88 conf – confirmation of human TLR9-MyD88 binding inhibitors. shares compounds with TLR9-MyD88 inh. CHO TLR9/MyD88 BLA complementation, CCF4 FRET ratio. inhibition, % at 4.98 µM. 680 compounds, 51% hits. AID 540250;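 active = mean inhibition across three repeats above about 21% taken from the earlier screen, limit read from the data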;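 note: blue over green emission ratio reports constitutive TLR9 MyD88 association via BLA complementation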
BLA counter-1 – beta-lactamase reporter inhibition, counter-screen artifact. 680 compounds, 7% hits. AID 540251. CHO-BLA cells, CCF4 FRET ratio, BLA reporter. inhibition, % at 4.98 µM. shares compounds with TLR9-MyD88 inh;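 active = mean inhibition above a 50% cutoff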;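 note: counterscreen of TLR9-MyD88 hits on CMV-driven BLA in CHO-K1 cells; higher means less blue over green ratio so more BLA blockade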
TLR9 CHO tox – counter-screen for TLR9-MyD88 inhibitors: cytotoxicity in CHO cells. shares compounds with TLR9-MyD88 inh. 680 compounds, 39% hits. luminescence. AID 588336. inhibition, % at 4.98 µM; in the data active = inhibition above about 11%
NOD2-RIPK2 conf – NOD2-RIPK2 interaction inhibition confirmed; CHO cells, NOD2-RIPK2 BLA complementation, CCF4 FRET; AID 624370; inhibition, % at 4.98 µM; 1,200 compounds, 70% hits; shares compounds with NOD2-RIPK2 inh;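 active = mean inhibition across replicates above a set limit taken from the earlier primary screen, cut at about 21% in these data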
BLA counter-2 – NOD2-RIPK2 counterscreen BLA reporter activity; CHO BLA reporter, CCF4 FRET ratio; shares compounds with NOD2-RIPK2 inh; inhibition, % at 4.98 µM; 1,200 compounds, 57% hits;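 active = mean inhibition above the low-control mean inhibition plus three low-control SD, cut at about 11% in these data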
Of the large screens only hits and unclear results are named; the others gave an inactive call (follow-up assays come after a bar, where shown). Only some compounds are listed: those with a hit (about 1.2% of all), similar ones and a draw of the others.

CC(=O)N1CCCN(C(=O)CN2C(=O)CC(C)(C)S(=O)(=O)c3ccccc32)CC1	none (no result: Neddyl block, TLR4 MyD88 comp, NOD2-RIPK2 inh, TLR9-MyD88 inh)
Nc1ccc2c3c(cccc13)C(=O)N(c1ccccc1)C2=O	TLR4 MyD88 comp 25, NOD2-RIPK2 inh 31, TLR9-MyD88 inh 28 | TLR4 MyD88 cnf inactive | BLA inhibitor ct 39 | TLR9-MyD88 conf inactive | BLA counter-1 inactive | TLR9 CHO tox inactive | NOD2-RIPK2 conf 36 | BLA counter-2 42
CC(=O)C[C@@H](O)CC(=O)[C@@H]1OC(=O)CCCCC/C=C/Cc2ccccc21	none (no result: TLR4 MyD88 comp)
CCOC(=O)/C(=C\c1cccnc1)C(=O)c1cc(C(C)=O)c(Nc2ccccc2)s1	TLR4 MyD88 comp 49, NOD2-RIPK2 inh 89, TLR9-MyD88 inh 41 (no result: NPR1 activator, NPR2 activator) | TLR4 MyD88 cnf 53 | BLA inhibitor ct 41 | TLR9-MyD88 conf 49 | BLA counter-1 inactive | TLR9 CHO tox 98
CSc1ccc(Cl)c(C(=O)OCC(=O)N2CCN(c3ccccc3)CC2)c1	none (no result: TLR4 MyD88 comp)
COC(=O)[C@]12C[C@H](CC(=O)N3CCSCC3)C(=O)N(Cc3ccccc3)C1=C[C@H](COCc1ccccc1)O[C@@H]2C	none (no result: Neddyl block, TLR4 MyD88 comp, NOD2-RIPK2 inh, TLR9-MyD88 inh)
C[C@@H]1CN([C@@H](C)CO)C(=O)CCCn2nncc2CO[C@@H]1CN(C)C(=O)c1cc(-c2ccccc2)on1	none (no result: TLR4 MyD88 comp)
CCC(CC)NC(=O)C1CCN(c2ccc(S(=O)(=O)N3CCOCC3)cc2[N+](=O)[O-])CC1	none (no result: TLR4 MyD88 comp)
O=[N+]([O-])c1ccc(N/N=C\c2ccccc2OCc2ccccc2)cc1	TLR4 MyD88 comp 28, TLR9-MyD88 inh 31 | TLR4 MyD88 cnf inactive | BLA inhibitor ct 50 | TLR9-MyD88 conf 22 | BLA counter-1 inactive | TLR9 CHO tox inactive
CCN1CCc2c(sc(NC(=O)Nc3ccc(Cl)c(Cl)c3)c2C(N)=O)C1	TLR4 MyD88 comp 35, NOD2-RIPK2 inh 41, TLR9-MyD88 inh 48 (not shown: Neddyl block) | TLR4 MyD88 cnf 38 | BLA inhibitor ct 60 | TLR9-MyD88 conf inactive | BLA counter-1 inactive | TLR9 CHO tox 20 | NOD2-RIPK2 conf 24 | BLA counter-2 30
CC(C)N(C(=O)NC(=O)Nc1ccccn1)S(C)(=O)=O	none
CCC1OC23CCCCC2C(C#N)(C(=N)O3)C1(C#N)C#N (configuration not stated)	none (not shown: Neddyl block)
O=C(Nc1ccc2nsnc2c1)c1cccs1	none
CC(=NO)c1ccc2c(c1)Cc1cc([N+](=O)[O-])ccc1-2	none (no result: TLR4 MyD88 comp)
CCN(CC)c1ccc(C(=O)NNC(=O)CCNC(=O)c2ccccc2)cc1	none (no result: TLR4 MyD88 comp)
Nc1ccc2c(c1)Cc1cc([N+](=O)[O-])ccc1-2	TLR4 MyD88 comp 46, NOD2-RIPK2 inh 49, TLR9-MyD88 inh 46 | TLR4 MyD88 cnf 38 | BLA inhibitor ct 67 | TLR9-MyD88 conf 31 | BLA counter-1 inactive | TLR9 CHO tox 11 | NOD2-RIPK2 conf 58 | BLA counter-2 54
Cc1cccc(NC2=Nc3ccccc3N3C2=Nc2c(c(C)nn2-c2ccccc2)C3c2ccc(O)c(O)c2)c1 (configuration not stated)	TLR4 MyD88 comp 62, TLR9-MyD88 inh 30 (not shown: Neddyl block) | TLR4 MyD88 cnf 52 | BLA inhibitor ct 85 | TLR9-MyD88 conf 47 | BLA counter-1 55 | TLR9 CHO tox inactive
CN(C)c1ccc(/C=C/C(=O)c2cccc(Br)c2)cc1	TLR4 MyD88 comp 63, NOD2-RIPK2 inh 60, TLR9-MyD88 inh 33 | TLR4 MyD88 cnf 66 | BLA inhibitor ct 90 | TLR9-MyD88 conf 27 | BLA counter-1 inactive | TLR9 CHO tox inactive | NOD2-RIPK2 conf 64 | BLA counter-2 68
COCCCN1C(=O)[C@H](CC(=O)N2CCOCC2)[C@]2(C(=O)OC)CCCCC=C12	none (no result: Neddyl block, TLR4 MyD88 comp, NOD2-RIPK2 inh, TLR9-MyD88 inh)
O=C(O)c1ccccc1-c1ccc(/C=C/c2cc(C(F)(F)F)[nH]c(=O)n2)o1	TLR4 MyD88 comp 26, TLR9-MyD88 inh 39 | TLR4 MyD88 cnf inactive | BLA inhibitor ct 33 | TLR9-MyD88 conf 25 | BLA counter-1 inactive | TLR9 CHO tox inactive
Cn1c(=O)c(NC2CCCCC2)c2c3c(cccc31)C(=O)c1ccccc1-2	TLR4 MyD88 comp 48, TLR9-MyD88 inh 22 | TLR4 MyD88 cnf inactive | BLA inhibitor ct 49 | TLR9-MyD88 conf inactive | BLA counter-1 inactive | TLR9 CHO tox inactive
Brc1cc(Br)c2nc(-c3ccc(N4CCOCC4)cc3)ccc2c1	TLR4 MyD88 comp 29, NOD2-RIPK2 inh 27, TLR9-MyD88 inh 40 (no result: NPR1 activator, NPR2 activator) | TLR4 MyD88 cnf inactive | BLA inhibitor ct 30 | TLR9-MyD88 conf 43 | BLA counter-1 inactive | TLR9 CHO tox inactive
CCCCN(C)CC(O)Cn1cc(/C=C/C(=O)c2cccs2)c2ccccc21 (configuration not stated)	TLR4 MyD88 comp 39, NOD2-RIPK2 inh 44, TLR9-MyD88 inh 46 (no result: NPR1 activator, NPR2 activator) | TLR4 MyD88 cnf 39 | BLA inhibitor ct 68 | TLR9-MyD88 conf 30 | BLA counter-1 inactive | TLR9 CHO tox inactive
COC(=O)C1CN(CC(C)C)CCS(=O)(=O)N1Cc1ccc(C(F)(F)F)cc1 (configuration not stated)	none (no result: Neddyl block, TLR4 MyD88 comp, NOD2-RIPK2 inh, TLR9-MyD88 inh)
CCCCc1c(O)c2ccccc2[nH]c1=O	none
Cn1c(-c2c(N)n(-c3ccccc3)c3nc4ccccc4nc23)nc2ccccc21	TLR4 MyD88 comp 54, NOD2-RIPK2 inh 55, TLR9-MyD88 inh 47 (not shown: Neddyl block) | TLR4 MyD88 cnf 49 | BLA inhibitor ct 76 | TLR9-MyD88 conf 42 | BLA counter-1 inactive | TLR9 CHO tox 12 | NOD2-RIPK2 conf 71 | BLA counter-2 73
